Reference: PubChem BioAssay (EPA / NIEHS)
Results filed as inconclusive are left out. The source made the active and inactive calls. How the source made its calls, unless noted: active means hit-call score of the fitted dose curve at least 0.9, where 1 is the maximum; inactive means score below 0.9.

Experiments:
[1] = ATG_TCF_b_cat_CIS: Attagene CIS-FACTORIAL HepG2 Assay for human T-Cell-Factor with beta-catenin (TCF/b-cat) (AID 2282965); settings: HepG2 TCF/beta-catenin cis-reporter transcription, actives raise or lower the signal
Summary of the method: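 Endogenous transcription factor activity is captured through cis-promoter reporter constructs transiently introduced into human HepG2 liver cells. Induced reporter mRNA is measured after 24 h and fitted bidirectionally relative to DMSO.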

[2] = ATG_TAL_CIS: Attagene CIS-FACTORIAL HepG2 Assay for human TAL Basal Promoter (AID 2282966); settings: HepG2 Attagene cis-factorial TAL promoter reporter; actives raise or lower the signal;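 further: background control endpoint measuring basal TAL promoter reporter mRNA not a specific factor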
Summary of the method: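 HepG2, transient MRTU transfection, 24 h compound exposure; RNA → oligo(dT) RT → PCR → 6-FAM primer extension → HpaI digest → CE fluorescence. Bidirectional curve fit vs DMSO. Background-control readout.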

[3] = ATG_TGFb_CIS: Attagene CIS-FACTORIAL HepG2 Assay for human Transforming Growth Factor (TGF) (AID 2282967); settings: HepG2 Attagene CIS TGFb reporter, mRNA transcription; actives raise or lower the signal
Summary of the method: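 Transient MRTU transfection of HepG2 (FuGene 6). Dose 24 h. TriZol RNA, oligo(dT) RT, PCR, 6-FAM primer extension, HpaI cut, CE. Bidirectional fit, DMSO = baseline.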

[4] = ATG_VDRE_CIS: Attagene CIS-FACTORIAL HepG2 Assay for human Vitamin D Receptor Element (VDRE) (AID 2282968); settings: HepG2 VDRE cis-reporter transcription, actives raise or lower the signal
Summary of the method: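 Readout is VDRE-driven reporter mRNA reflecting endogenous factor activity in human HepG2 cells, sampled 24 h post-dose. Quantification used labelled RT-PCR products separated by capillary electrophoresis; bidirectional analysis relative to DMSO.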

[5] = molecular target: X-box-binding protein 1 (Homo sapiens) (UniProt P17861); assay: ATG_Xbp1_CIS: Attagene CIS-FACTORIAL HepG2 Assay for human X-box Binding Protein 1 (XBP1) (AID 2282972); settings: HepG2 XBP1 cis-element reporter, Attagene multiplex; actives raise or lower the signal
Sequence of X-box-binding protein 1 (Homo sapiens) (P17861 whole entry, looked up): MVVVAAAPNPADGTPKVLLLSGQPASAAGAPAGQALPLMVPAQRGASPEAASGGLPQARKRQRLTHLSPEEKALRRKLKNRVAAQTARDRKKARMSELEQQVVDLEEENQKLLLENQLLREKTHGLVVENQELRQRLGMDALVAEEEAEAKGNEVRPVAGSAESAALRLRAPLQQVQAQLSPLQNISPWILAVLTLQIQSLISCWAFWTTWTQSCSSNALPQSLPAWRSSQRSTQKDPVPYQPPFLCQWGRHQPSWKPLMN
Summary of the method: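 Human hepatoma HepG2, cis-element reporter system, 24 h treatment; mRNA quantified by RT-PCR/CE fluorescence; fit relative to DMSO.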

[6] = ATG_GAL4_TRANS: Attagene TRANS-FACTORIAL HepG2 Assay for GAL4 (Internal Marker) (AID 2282976; active means hit-call score of the fitted dose curve at least 0.9, where 1 is the maximum); settings: HepG2 Attagene TRANS GAL4 internal marker reporter
Summary of the method: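 RT-PCR/capillary electrophoresis readout of reporter mRNA. HepG2, transient MRTU transfection (GAL4-UAS reporters), 24 h compound exposure. Background-control endpoint, positive direction vs DMSO baseline.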

[7] = ATG_M_06_TRANS: Attagene TRANS-FACTORIAL HepG2 Assay for M06 Transcription Factor (Internal Marker) (AID 2282983; active means hit-call score of the fitted dose curve at least 0.9, where 1 is the maximum); settings: HepG2 Attagene TRANS M06 internal marker reporter
Summary of the method: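 Read-out: fluorescent reporter cDNA fragments resolved by capillary electrophoresis after RT-PCR and HpaI cut. Source cells were HepG2 carrying transfected multi-reporter GAL4 constructs, dosed 24 h. Increase over DMSO control analysed.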

[8] = molecular target: Estrogen receptor (Homo sapiens) (UniProt P03372); assay: ATG_ERa_TRANS: Attagene TRANS-FACTORIAL HepG2 Assay for human Estrogen Receptor alpha (ERa) (AID 2282970; active means hit-call score of the fitted dose curve at least 0.9, where 1 is the maximum); settings: HepG2 Attagene TRANS ERa GAL4 reporter, mRNA
Sequence of Estrogen receptor (Homo sapiens) (P03372 whole entry, looked up, the tested form may be a part): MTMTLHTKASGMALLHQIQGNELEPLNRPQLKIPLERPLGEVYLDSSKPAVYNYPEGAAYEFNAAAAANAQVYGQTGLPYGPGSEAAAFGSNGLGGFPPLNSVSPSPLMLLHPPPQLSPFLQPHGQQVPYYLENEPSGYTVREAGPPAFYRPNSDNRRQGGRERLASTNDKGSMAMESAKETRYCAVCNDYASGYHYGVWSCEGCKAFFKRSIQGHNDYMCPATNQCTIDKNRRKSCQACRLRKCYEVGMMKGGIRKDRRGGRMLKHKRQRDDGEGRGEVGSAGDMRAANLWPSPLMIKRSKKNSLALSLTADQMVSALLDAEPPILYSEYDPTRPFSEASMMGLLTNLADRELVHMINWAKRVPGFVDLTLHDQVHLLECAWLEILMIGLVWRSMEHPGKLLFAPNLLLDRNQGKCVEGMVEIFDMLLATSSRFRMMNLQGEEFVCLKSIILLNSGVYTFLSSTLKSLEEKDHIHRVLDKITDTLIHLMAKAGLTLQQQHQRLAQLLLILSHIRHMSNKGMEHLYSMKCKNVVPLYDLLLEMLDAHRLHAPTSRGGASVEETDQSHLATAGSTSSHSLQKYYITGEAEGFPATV
Summary of the method: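 Reporter mRNA induction after 24 hours, detected by fluorescent RT-PCR and capillary electrophoresis, gives the read-out. Cells are HepG2 transiently transfected with GAL4-UAS reporter transcription units responding to chimeric NR-Gal4. Activity is taken as gain of signal over DMSO baseline.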

[9] = molecular target: Glucocorticoid receptor (Homo sapiens) (UniProt P04150); assay: ATG_GR_TRANS: Attagene TRANS-FACTORIAL HepG2 Assay for human Glucocorticoid Receptor (GR) (AID 2282978; active means hit-call score of the fitted dose curve at least 0.9, where 1 is the maximum;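 further: activators score as hits since higher reporter transcript over DMSO is fitted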); settings: HepG2 Attagene TRANS GR reporter, mRNA transcription
Sequence of Glucocorticoid receptor (Homo sapiens) (P04150 whole entry, looked up, the tested form may be a part): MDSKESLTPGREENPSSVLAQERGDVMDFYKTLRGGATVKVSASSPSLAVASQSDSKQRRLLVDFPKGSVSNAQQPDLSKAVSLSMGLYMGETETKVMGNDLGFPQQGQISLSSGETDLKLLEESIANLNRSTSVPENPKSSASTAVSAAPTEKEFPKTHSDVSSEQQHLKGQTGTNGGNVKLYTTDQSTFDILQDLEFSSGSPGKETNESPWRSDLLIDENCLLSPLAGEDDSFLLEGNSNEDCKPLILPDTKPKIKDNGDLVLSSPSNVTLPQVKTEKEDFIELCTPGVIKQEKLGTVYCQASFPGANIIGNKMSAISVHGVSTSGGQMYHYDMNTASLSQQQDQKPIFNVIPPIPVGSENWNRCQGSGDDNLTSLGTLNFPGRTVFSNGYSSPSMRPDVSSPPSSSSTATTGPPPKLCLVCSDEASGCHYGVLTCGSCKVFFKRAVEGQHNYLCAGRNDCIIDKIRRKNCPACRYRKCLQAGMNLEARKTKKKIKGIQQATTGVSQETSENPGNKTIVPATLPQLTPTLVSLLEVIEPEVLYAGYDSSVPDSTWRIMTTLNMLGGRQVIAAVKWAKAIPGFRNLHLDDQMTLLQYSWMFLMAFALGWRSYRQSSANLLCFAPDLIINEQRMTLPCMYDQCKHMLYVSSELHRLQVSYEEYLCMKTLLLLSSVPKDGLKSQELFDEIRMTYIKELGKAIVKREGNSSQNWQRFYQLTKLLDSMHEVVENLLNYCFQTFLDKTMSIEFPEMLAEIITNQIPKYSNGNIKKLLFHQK
Summary of the method: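 Transiently transfected HepG2 cells express chimeric NR-GAL4 proteins acting on GAL4-UAS reporter units. Compounds are applied for 24 h. mRNA induction over DMSO is measured by capillary electrophoresis.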

[10] = molecular target: Oxysterols receptor LXR-alpha (Homo sapiens) (UniProt Q13133); assay: ATG_LXRa_TRANS: Attagene TRANS-FACTORIAL HepG2 Assay for human Liver X Receptor alpha (LXRa) (AID 2282980; active means hit-call score of the fitted dose curve at least 0.9, where 1 is the maximum); settings: HepG2 Attagene TRANS reporter, LXRa transactivation
Sequence of Oxysterols receptor LXR-alpha (Homo sapiens) (Q13133 whole entry, looked up, the tested form may be a part): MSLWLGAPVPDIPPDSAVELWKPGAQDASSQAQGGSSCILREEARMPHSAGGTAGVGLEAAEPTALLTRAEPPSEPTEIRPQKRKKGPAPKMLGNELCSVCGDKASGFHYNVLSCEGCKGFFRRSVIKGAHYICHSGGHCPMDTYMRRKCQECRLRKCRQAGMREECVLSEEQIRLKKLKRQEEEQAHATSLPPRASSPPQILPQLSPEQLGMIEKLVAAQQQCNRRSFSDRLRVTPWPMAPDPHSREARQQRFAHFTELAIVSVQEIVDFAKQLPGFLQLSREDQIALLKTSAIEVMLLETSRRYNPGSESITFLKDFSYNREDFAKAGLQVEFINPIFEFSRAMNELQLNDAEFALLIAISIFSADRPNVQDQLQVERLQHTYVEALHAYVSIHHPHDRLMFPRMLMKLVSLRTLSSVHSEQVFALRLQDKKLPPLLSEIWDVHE
Summary of the method: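 Read-out: reporter transcript levels by RT-PCR plus capillary electrophoresis, fluorescence intensity. Transiently transfected HepG2, exogenous NR-GAL4 chimera, GAL4-UAS reporters; 24 h compound exposure. Activity = increase over DMSO negative control.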

[11] = molecular target: Oxysterols receptor LXR-beta (Homo sapiens) (UniProt P55055); assay: ATG_LXRb_TRANS: Attagene TRANS-FACTORIAL HepG2 Assay for human Liver X Receptor beta (LXRb) (AID 2282981; active means hit-call score of the fitted dose curve at least 0.9, where 1 is the maximum); settings: HepG2 Attagene TRANS GAL4-LXRb reporter, mRNA
Sequence of Oxysterols receptor LXR-beta (Homo sapiens) (P55055 whole entry, looked up, the tested form may be a part): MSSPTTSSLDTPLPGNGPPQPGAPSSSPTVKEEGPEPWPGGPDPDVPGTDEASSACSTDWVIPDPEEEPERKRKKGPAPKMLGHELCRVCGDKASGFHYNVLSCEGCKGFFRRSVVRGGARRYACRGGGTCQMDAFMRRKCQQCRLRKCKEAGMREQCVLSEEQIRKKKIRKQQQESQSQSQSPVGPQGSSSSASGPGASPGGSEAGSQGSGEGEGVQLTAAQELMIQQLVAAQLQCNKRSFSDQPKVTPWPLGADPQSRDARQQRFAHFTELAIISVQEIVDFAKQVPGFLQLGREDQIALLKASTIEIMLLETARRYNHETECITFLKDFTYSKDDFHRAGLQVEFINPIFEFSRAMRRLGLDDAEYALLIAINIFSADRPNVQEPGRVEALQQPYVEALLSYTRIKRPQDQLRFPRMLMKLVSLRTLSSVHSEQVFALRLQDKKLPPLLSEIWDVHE
Summary of the method: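 After 24 h chemical treatment of transfected HepG2 cells carrying exogenous NR-Gal4 chimeras, reporter mRNA was quantified by fluorescent RT-PCR and capillary electrophoresis; activity taken as increase over DMSO controls.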

[12] = ATG_M_32_TRANS: Attagene TRANS-FACTORIAL HepG2 Assay for M32 Transcription Factor (Internal Marker) (AID 2282984; active means hit-call score of the fitted dose curve at least 0.9, where 1 is the maximum;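 further: transcript level of a background control reporter unit measured by RT-PCR and capillary electrophoresis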); settings: HepG2 Attagene TRANS M32 internal marker reporter
Summary of the method: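 Internal background reporter in transfected HepG2: after 24 h chemical exposure, RNA reverse-transcribed, reporter cDNA amplified, fluorescently labelled and HpaI-cut, then sized by capillary electrophoresis. Gain of signal fitted against DMSO control.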

[13] = molecular target: Nuclear receptor subfamily 4 group A member 2 (Homo sapiens) (UniProt P43354); assay: ATG_NURR1_TRANS: Attagene TRANS-FACTORIAL HepG2 Assay for human Nuclear Receptor Related Protein 1 (NURR1) (AID 2282985; active means hit-call score of the fitted dose curve at least 0.9, where 1 is the maximum); settings: HepG2 Attagene TRANS reporter, mRNA readout
Sequence of Nuclear receptor subfamily 4 group A member 2 (Homo sapiens) (P43354 whole entry, looked up, the tested form may be a part): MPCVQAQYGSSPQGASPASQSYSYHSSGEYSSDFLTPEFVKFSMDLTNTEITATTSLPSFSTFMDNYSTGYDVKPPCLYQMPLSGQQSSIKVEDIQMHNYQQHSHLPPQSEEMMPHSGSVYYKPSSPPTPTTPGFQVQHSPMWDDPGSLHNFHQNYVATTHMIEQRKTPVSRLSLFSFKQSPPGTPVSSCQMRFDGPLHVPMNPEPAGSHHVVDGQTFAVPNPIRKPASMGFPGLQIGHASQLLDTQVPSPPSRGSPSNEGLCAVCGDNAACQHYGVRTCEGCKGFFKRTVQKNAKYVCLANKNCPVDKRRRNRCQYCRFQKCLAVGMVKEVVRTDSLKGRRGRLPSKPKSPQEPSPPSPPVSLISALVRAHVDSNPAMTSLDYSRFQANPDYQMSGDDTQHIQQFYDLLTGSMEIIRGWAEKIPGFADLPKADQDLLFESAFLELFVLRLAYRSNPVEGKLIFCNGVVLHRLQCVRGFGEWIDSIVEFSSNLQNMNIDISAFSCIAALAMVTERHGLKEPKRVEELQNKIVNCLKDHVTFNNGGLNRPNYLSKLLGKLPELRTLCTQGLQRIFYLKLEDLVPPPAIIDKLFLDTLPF
Summary of the method: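 Reporter transcript induction, measured by RT-PCR with fluorescent labelling, HpaI digestion and capillary electrophoresis, after 24 hr dosing of human HepG2 cells transiently expressing an exogenous NR-Gal4 fusion with GAL4-UAS-driven reporters; DMSO as baseline.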

[14] = molecular target: Transcriptional activator Myb (Homo sapiens) (UniProt P10242); assay: ATG_Myb_CIS: Attagene CIS-FACTORIAL HepG2 Assay for human Myeloblastosis (Myb) Proto-Oncogene Transcription Factor (AID 2282986); settings: HepG2 Attagene CIS-FACTORIAL Myb reporter transcription; actives raise or lower the signal
Sequence of Transcriptional activator Myb (Homo sapiens) (P10242 whole entry, looked up): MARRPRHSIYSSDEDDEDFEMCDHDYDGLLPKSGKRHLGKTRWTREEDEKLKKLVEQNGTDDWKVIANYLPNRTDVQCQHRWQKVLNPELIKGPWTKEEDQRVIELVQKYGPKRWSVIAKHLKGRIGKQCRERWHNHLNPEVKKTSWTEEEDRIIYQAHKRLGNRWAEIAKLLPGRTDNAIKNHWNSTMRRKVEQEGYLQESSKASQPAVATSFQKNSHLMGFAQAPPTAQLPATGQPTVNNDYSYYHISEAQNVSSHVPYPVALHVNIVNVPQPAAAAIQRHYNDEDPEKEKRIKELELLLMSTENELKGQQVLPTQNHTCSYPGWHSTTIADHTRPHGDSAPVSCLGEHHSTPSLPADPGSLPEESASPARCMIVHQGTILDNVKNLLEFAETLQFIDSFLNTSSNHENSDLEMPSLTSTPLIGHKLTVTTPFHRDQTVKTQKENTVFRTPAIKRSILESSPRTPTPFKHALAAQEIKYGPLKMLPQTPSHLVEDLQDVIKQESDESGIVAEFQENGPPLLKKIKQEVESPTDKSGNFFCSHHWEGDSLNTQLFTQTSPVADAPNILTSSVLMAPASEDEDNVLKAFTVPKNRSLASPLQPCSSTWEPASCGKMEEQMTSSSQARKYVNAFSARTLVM
Summary of the method: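 Using HepG2 liver cells bearing transiently transfected cis-promoter reporter constructs, the assay measures induction or loss of reporter mRNA after 24 hours of dosing. Detection used fluorescently labeled RT-PCR products separated by capillary electrophoresis.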

[15] = molecular target: Estrogen-related receptor gamma (Homo sapiens) (UniProt P62508); assay: ATG_ERRg_TRANS: Attagene TRANS-FACTORIAL HepG2 Assay for human Estrogen-Related Receptor gamma (ERRg) (AID 2282977; active means hit-call score of the fitted dose curve at least 0.9, where 1 is the maximum;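 further: hits increase reporter signal over DMSO so potencies reflect activators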); settings: HepG2 Attagene TRANS reporter, ERRg transactivation
Summary of the method: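 Induction of reporter transcripts through a chimeric NR-Gal4 protein is quantified in transfected human HepG2 liver cells after 24 h chemical exposure, using RT-PCR with capillary electrophoresis detection and DMSO as baseline.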

[16] = molecular target: Hepatocyte nuclear factor 4-alpha (Homo sapiens) (UniProt P41235); assay: ATG_HNF4a_TRANS: Attagene TRANS-FACTORIAL HepG2 Assay for human Hepatocyte Nuclear Factor 4 alpha (HNF4a) (AID 2282982; active means hit-call score of the fitted dose curve at least 0.9, where 1 is the maximum); settings: HepG2 HNF4a transactivation reporter, mRNA readout
Sequence of Hepatocyte nuclear factor 4-alpha (Homo sapiens) (P41235 whole entry, looked up, the tested form may be a part): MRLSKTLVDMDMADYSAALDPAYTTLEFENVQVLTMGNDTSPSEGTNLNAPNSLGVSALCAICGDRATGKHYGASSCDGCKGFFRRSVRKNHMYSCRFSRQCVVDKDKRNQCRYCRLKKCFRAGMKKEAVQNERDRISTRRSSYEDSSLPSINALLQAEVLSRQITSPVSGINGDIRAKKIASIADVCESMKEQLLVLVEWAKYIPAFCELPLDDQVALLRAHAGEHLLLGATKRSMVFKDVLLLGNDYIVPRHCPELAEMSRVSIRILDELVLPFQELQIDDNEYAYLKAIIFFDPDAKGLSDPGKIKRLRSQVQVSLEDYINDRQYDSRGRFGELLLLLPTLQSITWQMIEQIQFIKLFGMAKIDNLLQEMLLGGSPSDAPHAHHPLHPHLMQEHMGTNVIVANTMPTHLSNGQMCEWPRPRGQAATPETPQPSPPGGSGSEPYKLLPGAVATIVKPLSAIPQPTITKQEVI
Summary of the method: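 Activity of an exogenous HNF4a–Gal4 fusion scored as induced GAL4-UAS reporter transcripts after 24 h chemical exposure of transfected human HepG2 cells. Read-out via RT-PCR with 6-FAM labelling and capillary electrophoresis; rise over DMSO baseline.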

[17] = molecular target: Bile acid receptor (Homo sapiens) (UniProt Q96RI1); assay: ATG_FXR_TRANS: Attagene TRANS-FACTORIAL HepG2 Assay for Farnesoid X Receptor (FXR) (AID 2282979; active means hit-call score of the fitted dose curve at least 0.9, where 1 is the maximum;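 further: hits raise reporter mRNA above DMSO so AC50 marks FXR activation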); settings: HepG2 Attagene TRANS FXR-GAL4 reporter transcription
Sequence of Bile acid receptor (Homo sapiens) (Q96RI1 whole entry, looked up, the tested form may be a part): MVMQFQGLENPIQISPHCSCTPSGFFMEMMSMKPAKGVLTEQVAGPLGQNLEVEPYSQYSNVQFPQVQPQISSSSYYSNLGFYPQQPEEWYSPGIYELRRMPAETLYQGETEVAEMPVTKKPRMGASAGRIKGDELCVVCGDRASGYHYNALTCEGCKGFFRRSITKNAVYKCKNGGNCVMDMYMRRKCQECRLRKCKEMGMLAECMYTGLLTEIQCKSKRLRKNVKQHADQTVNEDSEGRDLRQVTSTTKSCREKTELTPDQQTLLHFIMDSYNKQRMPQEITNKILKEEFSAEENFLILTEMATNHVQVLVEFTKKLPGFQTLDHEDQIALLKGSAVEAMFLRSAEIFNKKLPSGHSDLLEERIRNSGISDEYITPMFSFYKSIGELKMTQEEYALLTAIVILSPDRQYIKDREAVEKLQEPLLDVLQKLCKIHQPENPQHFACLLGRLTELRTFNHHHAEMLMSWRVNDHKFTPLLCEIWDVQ
Summary of the method: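 Read-out: fluorescent reporter transcripts quantified by capillary electrophoresis after RT-PCR of total RNA. Source cells were HepG2 transiently carrying chimeric NR-GAL4 plus GAL4-UAS reporter units, dosed 24 h. Activity fitted upward relative to DMSO baseline.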

[18] = molecular target: Steroid hormone receptor ERR1 (Homo sapiens) (UniProt P11474); assay: ATG_ERRa_TRANS: Attagene TRANS-FACTORIAL HepG2 Assay for human Estrogen-Related Receptor alpha (ERRa) (AID 2282971; active means hit-call score of the fitted dose curve at least 0.9, where 1 is the maximum); settings: HepG2 Attagene TRANS reporter, ERRa transactivation
Summary of the method: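 Transfected HepG2, 24 h dosing, ERRa-Gal4 chimera driving GAL4-UAS reporter. Readout: reporter mRNA via RT-PCR plus capillary electrophoresis (fluorescence). Positive direction vs DMSO control.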

Measured: AC50

CC(CC(C)C)=NO
inactive: [1] | [2] | [3] | [4] | [5] | [6] | [7]

CCCCCCCCCCCC(=O)OCC
not listed: [6] | [7] | [15] | [16] | [17] | [18]
inactive: all other assays above

c1ccc2sc(SSN3CCOCC3)nc2c1
active: [5] 100 µM
not listed: [6] | [7] | [9] | [17] | [18]
inactive: all other assays above

CC(C)CC(=O)OCc1ccccc1
not listed: [9] | [10] | [11] | [12] | [15] | [17] | [18]
inactive: all other assays above

CCCCCCCCCCCCCc1ccccc1
not listed: [6] | [8] | [9] | [10] | [13] | [15] | [18]
inactive: all other assays above

C1CCSC1
not listed: [6] | [8] | [9] | [15]
inactive: all other assays above

CC(=O)OC(C)c1ccccc1 (configuration not stated)
not listed: [8] | [10] | [15] | [17] | [18]
inactive: all other assays above

[Cl][Sc]([Cl])[Cl]
not listed: [7] | [8] | [10] | [12] | [13] | [17] | [18]
inactive: all other assays above

CC(C)c1cc(C(C)C)cc(C(C)C)c1
inactive: [2] | [3] | [5] | [10] | [11] | [12]
active: [1] 169 µM | [4] 100 µM | [8] 58.9 µM | [13] 7.9 µM
